Assay [1] is described as follows: qHTS assay to identify small molecule antagonists of the glucocorticoid receptor (GR) signaling pathway - cell viability counter screen (AID 720693). Note: nearly all actives have a fitted effect of over 55% in size. Note: potency is the fitted concentration of half-maximal effect.
Assay [2] can be described thus: qHTS assay for identifying genotoxic compounds that show differential cytotoxicity against isogenic chicken DT40 cell lines with known DNA damage response pathways - wild type cell line (AID 743012). Note: nearly all actives have a fitted effect of over 60% in size. Note: potency is the fitted concentration of half-maximal effect. An outline of the steps:
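Quantitative HTS on parental DT40 cells: 40 h compound treatment at 37 C/5% CO2, with viability then determined by CellTiter-Glo luminescence. Values serve as the DNA repair-proficient reference for differential cytotoxicity.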
Background: In qHTS, concentration-response curves come from the screen itself.

The nature of assay [3]: qHTS assay for identifying genotoxic compounds that show differential cytotoxicity against isogenic chicken DT40 cell lines with known DNA damage response pathways - Rev3 mutant cell line (AID 743014). Note: nearly all actives have a fitted effect of over 55% in size. Note: potency is the fitted concentration of half-maximal effect.
A short description of assay [4]: qHTS assay for identifying genotoxic compounds that show differential cytotoxicity against isogenic chicken DT40 cell lines with known DNA damage response pathways - Rad54/Ku70 mutant cell line (AID 743015). Note: nearly all actives have a fitted effect of over 60% in size. Note: potency is the fitted concentration of half-maximal effect.
The nature of assay [5]: qHTS assay to identify small molecule antagonists of the androgen receptor (AR) signaling pathway - cell viability counter screen (AID 743033; note: nearly all actives have a fitted effect of over 45% in size; note: potency is the fitted concentration of half-maximal effect).
The target in assay [6] is Androgen receptor (Homo sapiens) (UniProt P10275). Put plainly: qHTS assay to identify small molecule agonists of the androgen receptor (AR) signaling pathway using the MDA cell line (AID 743040; note: nearly all actives have a fitted effect of over 20% in size). The conditions noted are these: MDA-kb2 AR-luc cells, MMTV luciferase, 16 h, stronger effect = higher value. A digest of the protocol:
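Cells plated, 5 h at 37C/0% CO2; compound or DMSO pinned; 16 h at 37C; ONE-Glo added; luminescence measured after 30 min at room temperature. Reporter line: MDA-kb2 with MMTV-luciferase responsive to AR and GR.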

A short description of assay [7]: qHTS assay to identify small molecule antagonists of the androgen receptor (AR) signaling pathway using the MDA cell line - cell viability counter screen (AID 743041; note: nearly all actives have a fitted effect of over 45% in size; note: potency is the fitted concentration of half-maximal effect). A digest of the protocol: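 Cells were plated at 3,000 per well and left 5 h. Compounds in DMSO were then pinned in, followed by R1881. After 16 h at 37C, CellTiter-Fluor fluorescence gave viability.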

Assay [8] deals with Androgen receptor (Homo sapiens) (UniProt P10275). The assay is described as follows: qHTS assay to identify small molecule antagonists of the androgen receptor (AR) signaling pathway using the MDA cell line (AID 743042; note: nearly all actives have a fitted effect of over 55% in size; note: potency is the fitted concentration of half-maximal effect). A digest of the protocol: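 Antagonist mode: compounds plus R1881 agonist added to MDA-kb2 AR-luc cells, incubated 16 h at 37C. Luciferase reporter luminescence quantified, with multiplexed CellTiter-Fluor readout for cell viability.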
Chain of Androgen receptor (Homo sapiens) (P10275 whole entry, looked up): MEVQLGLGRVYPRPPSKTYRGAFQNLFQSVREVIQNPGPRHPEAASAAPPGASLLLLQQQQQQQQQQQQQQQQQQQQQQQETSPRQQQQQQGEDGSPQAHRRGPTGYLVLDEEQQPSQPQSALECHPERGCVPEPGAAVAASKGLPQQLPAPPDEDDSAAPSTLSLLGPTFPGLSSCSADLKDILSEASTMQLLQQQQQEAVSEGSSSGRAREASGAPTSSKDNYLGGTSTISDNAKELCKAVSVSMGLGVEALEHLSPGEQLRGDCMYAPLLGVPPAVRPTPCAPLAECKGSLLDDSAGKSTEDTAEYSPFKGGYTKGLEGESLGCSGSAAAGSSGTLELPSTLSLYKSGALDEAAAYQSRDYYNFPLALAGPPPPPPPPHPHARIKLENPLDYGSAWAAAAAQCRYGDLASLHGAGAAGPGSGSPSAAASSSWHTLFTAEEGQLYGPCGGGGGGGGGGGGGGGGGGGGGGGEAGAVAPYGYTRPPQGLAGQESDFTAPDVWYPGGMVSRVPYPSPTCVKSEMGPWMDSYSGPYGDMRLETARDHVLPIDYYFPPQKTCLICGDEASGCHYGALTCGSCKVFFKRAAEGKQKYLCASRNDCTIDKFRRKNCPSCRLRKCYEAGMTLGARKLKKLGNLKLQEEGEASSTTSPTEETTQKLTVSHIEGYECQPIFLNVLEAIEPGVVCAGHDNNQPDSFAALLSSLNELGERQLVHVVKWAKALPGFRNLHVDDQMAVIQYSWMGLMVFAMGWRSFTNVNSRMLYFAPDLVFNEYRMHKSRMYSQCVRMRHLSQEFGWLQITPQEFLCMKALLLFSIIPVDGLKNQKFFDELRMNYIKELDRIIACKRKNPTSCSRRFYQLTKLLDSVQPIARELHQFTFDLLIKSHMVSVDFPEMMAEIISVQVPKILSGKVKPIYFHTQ

Assay [9] shares this target. The assay is described as follows: qHTS assay to identify small molecule agonists of the androgen receptor (AR) signaling pathway (AID 743036; active = well fitted activation curve with a large enough effect in the signal ratio in the repeat runs, with a control signal flat, not every such curve was filed as active; the % refers to the signal ratio). An outline of the steps: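 Cell-based FRET reporter assay: HEK293 line with a UAS-beta-lactamase construct, compounds added in DMSO, 16 h exposure at 37C, then 2 h substrate step at room temperature and fluorescence intensity read.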

For assay [10] the target is unchanged. Put plainly: qHTS assay to identify small molecule antagonists of the androgen receptor (AR) signaling pathway (AID 743035; active = well fitted inhibition curve with a large enough effect in the signal ratio in the repeat runs, not every such curve was filed as active; the % refers to the signal ratio; note: potency is the fitted concentration of half-maximal effect). A digest of the protocol: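 Cell line: GeneBLAzer AR-UAS-bla GripTite (HEK293). Stimulus: R1881 added after compound. Exposure: 16 h, 37C, 5% CO2. Readout: LiveBLAzer B/G FRET fluorescence after 2 h at room temperature.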

These results are taken from PubChem BioAssay (Tox21).

Values joined by “and” are separate entries in the source; they are usually repeats but may differ in a detail not shown here. Equal entries are not always repeated. Results filed as inconclusive are left out. Some structures have more than one record in an assay (separate samples or runs), and their calls can disagree. Active and inactive are the calls of the source. Unless noted, calls come from the whole dose curve; as a rule, active = well fitted curve in the direction sought with a large enough effect in the repeat runs; inconclusive = weak or mixed curves; inactive = no such curve, though single readings can be large; an effect the other way counts as inactive or inconclusive.
% is set by controls: 0 for no effect and ±100 for the full control effect.

`Cn1c(-c2ccccc2)cc(-c2ccccc2)[n+]1C`: in [1], the Potency result is “inactive”. Besides, the Potency is 12.2 µM (active) and 1.37 µM (active) in assay [2]; 2.73 µM (active) and 864 nM (active) in assay [3]; 4.32 µM (active) and 2.43 µM (active) in assay [4].

In the case of `COC(=O)Nc1nc2ccccc2[nH]1`, the Potency result in [1], in [5], in [7] and in assay [8] was “inactive” each time. Moreover, the Potency in [2] was 9.69 µM (active) and 8.63 µM (active); in [3] it was 6.11 µM (active) and 6.86 µM (active); in [4] it was 6.86 µM (active) and 7.7 µM (active). Also, the activity change in assay [6] (at 70.3 µM (top of the series)) is 0.968% (inactive) and 4.32% (inactive).

For `Brc1ccc(Br)cc1`, the Potency result in assay [1], in assay [2], in assay [3], in assay [4], in assay [5] and in assay [7] was “inactive” throughout.

As for `NC(=O)CN1CCCC1=O`, the Potency result in assay [1], in assay [2], in [3], in [4], in [5] and in assay [7] was “inactive” each time.

In the case of `OCCOCCO`, the Potency entry in [1], in assay [2], in assay [3], in assay [4], in [5] and in [7] was “inactive” each time.

Take `CCOP(=O)(O)OCC` (tested in a mixture with another compound): the Potency in assay [1] was 17.2 µM (active); in [2], “inactive and 96.1 nM (active)”; in assay [3] it was “inactive and 85.6 nM (active)”; in [4], “inactive and 96.1 nM (active)”; in [5], “inactive and 17.2 µM (active)”.

For `CCC[CH2][Sn]([Cl])([Cl])[CH2]CCC`, the Potency in assay [1] was 6.24 µM (active) and 6.16 µM (active); in [2], 438 nM (active) and 17.2 nM (active); in [3] it was 276 nM (active) and 17.2 nM (active); in assay [4], 348 nM (active) and 17.2 nM (active); in [5] it was 1.4 µM (active) and 389 nM (active); in assay [7] it was 1.96 µM (active) and 2.73 µM (active).

With `CC1=C(C(=O)Nc2ccccc2)SCCO1`, the Potency result in assay [1], in [5], in assay [9], in assay [7] and in [8] was “inactive” in each case. In addition, the Potency was 62.1 µM (active) and 17.2 µM (active) in assay [2]; 24.7 µM (active) and 12.2 µM (active) in [3]; 62.1 µM (active) and 19.3 µM (active) in [4]. Further, the activity change in [6] (at 70.3 µM (top of the series)) is 4% (inactive); in assay [6] (at 95 µM (top of the series)) it was 0.0315% (inactive).

Consider `C=CC(=O)OCC(CC)(COC(=O)C=C)COC(=O)C=C`, for which the Potency in [1] is 12.6 µM (active) and 11 µM (active); in assay [2], 2.8 µM (active) and 3.06 µM (active); in assay [3], 1.58 µM (active) and 3.06 µM (active); in [4], 2.5 µM (active) and 2.43 µM (active); in [5], 7.97 µM (active) and 12.3 µM (active); in [10], 4.48 µM (active). Moreover, the Potency in assay [7] is 62.8 µM (active) and 30.6 µM (active); in [8] it was 8.87 µM (active) and 6.86 µM (active). In addition, the activity change in [6] (at 70.3 µM (top of the series)) is -11.9% (inactive); in assay [6] (at 95 µM (top of the series)), -11.2% (inactive).

For the molecule `Nc1ccc([N+](=O)[O-])cc1N`, the Potency result in [1] and in assay [5] was “inactive” each time. Also, the Potency was 27.3 µM (active) in [2]; 43.2 µM (active) and inactive in [3]; 13.7 µM (active) and 19.3 µM (active) in assay [4].

As to `CCOP(=S)(OCC)SCSC(C)(C)C`, the Potency result in assay [1], in [2], in assay [3], in assay [4], in [5] and in [7] was “inactive” throughout.

`CCCCCCCC[N+](C)(CCCCCCCC)CCCCCCCC`: the Potency in assay [1] was 13.8 µM (active) and 5.5 µM (active) and 11 µM (active); in assay [2], 768 nM (active) and 433 nM (active) and 306 nM (active); in assay [3], 433 nM (active) and 686 nM (active); in [4] it was 610 nM (active) and 273 nM (active) and 386 nM (active); in assay [5], 3.46 µM (active) and 872 nM (active) and 3.47 µM (active); in assay [7] it was 17.2 µM (active) and 2.73 µM (active) and 15.4 µM (active).

Take `CCC1(c2ccc(N)cc2)CCC(=O)NC1=O` (stereo not drawn): the Potency result in assay [1], in [2], in assay [3], in assay [4], in assay [5] and in assay [10] was “inactive” throughout. The Potency entry in assay [9], in [7] and in [8] was “inactive” each time. Besides, the activity change in assay [6] (at 70.3 µM (top of the series)) is -1.61% (inactive) and 2% (inactive).

`CC(C)Nc1ccc(Nc2ccccc2)cc1`: the Potency result in [1] was “inactive”. Also, the Potency in [2] is 5.96 µM (active) and 17.2 µM (active) and 12.2 µM (active); in assay [3], 10.6 µM (active) and 12.1 µM (active) and 13.7 µM (active); in assay [4], 8.41 µM (active) and 15.3 µM (active) and 10.9 µM (active); in [5], 21.8 µM (active) and 49 µM (active); in assay [7] it was 68.3 µM (active) and 61.1 µM (active).

For `O=C1CCCO1`, the Potency result in assay [1], in assay [2], in assay [3], in assay [4], in assay [5] and in assay [10] was “inactive” throughout. Further, the Potency result in assay [9], in [7] and in assay [8] was “inactive” throughout. Further, the activity change in assay [6] (at 70.3 µM (top of the series)) is -2.47% (inactive) and -0.181% (inactive).

With `Clc1cccc(Cl)c1`, the Potency entry in [1], in [2], in assay [3], in assay [4], in assay [5] and in [7] was “inactive” in each case.

In the case of `CCC(=O)Nc1ccc(Cl)c(Cl)c1`, the Potency entry in [1], in assay [2], in [3], in [4], in [5] and in [9] was “inactive” throughout. Besides, the Potency result in assay [7] was “inactive”. Also, the Potency in assay [10] is 22.3 µM (active) and 24.5 µM (active); in assay [8], 48.6 µM (active). Moreover, the activity change was -3.69% (inactive) in [6] (at 70.3 µM (top of the series)) and -4.49% (inactive) in assay [6] (at 95 µM (top of the series)).

Consider `C[N+](C)(C)CC(=O)[O-]`, for which the Potency result in assay [1], in [2], in assay [3], in [4], in assay [5] and in assay [7] was “inactive” each time.

As for `CC(C)(O)C(=O)Nc1ccc([N+](=O)[O-])c(C(F)(F)F)c1`, the Potency entry in assay [1] was “inactive”. Moreover, the Potency in assay [2] is 55.6 µM (active) and 5.62 µM (active); in assay [3], 49.5 µM (active) and 6.31 µM (active); in assay [4] it was 19.7 µM (active) and 5.01 µM (active).

Take `[CH3][Sn]([Cl])([Cl])[Cl]`: the Potency entry in [1], in assay [2], in assay [3], in assay [4], in assay [5] and in [7] was “inactive” throughout.

With `CCC/C=N/O`, the Potency entry in assay [1], in assay [2], in [3], in assay [4], in [5] and in assay [7] was “inactive” throughout.
